Bioassay records from PubChem BioAssay.
BAZ2B block: qHTS Assay for Inhibitors of BAZ2B | Bromodomain adjacent to zinc finger domain protein 2B (Homo sapiens), Q9UIF8 | AlphaScreen BAZ2B-H3K14Ac peptide displacement | Potency, µM (highest dose often 114 µM), hits mostly inhibitors | 360,000 tested, 4.4% active | AID 504333, 2011; also: nearly all actives have a fitted effect of over 60% in size
Target sequence (Q9UIF8 whole entry, looked up, the tested form may be a part): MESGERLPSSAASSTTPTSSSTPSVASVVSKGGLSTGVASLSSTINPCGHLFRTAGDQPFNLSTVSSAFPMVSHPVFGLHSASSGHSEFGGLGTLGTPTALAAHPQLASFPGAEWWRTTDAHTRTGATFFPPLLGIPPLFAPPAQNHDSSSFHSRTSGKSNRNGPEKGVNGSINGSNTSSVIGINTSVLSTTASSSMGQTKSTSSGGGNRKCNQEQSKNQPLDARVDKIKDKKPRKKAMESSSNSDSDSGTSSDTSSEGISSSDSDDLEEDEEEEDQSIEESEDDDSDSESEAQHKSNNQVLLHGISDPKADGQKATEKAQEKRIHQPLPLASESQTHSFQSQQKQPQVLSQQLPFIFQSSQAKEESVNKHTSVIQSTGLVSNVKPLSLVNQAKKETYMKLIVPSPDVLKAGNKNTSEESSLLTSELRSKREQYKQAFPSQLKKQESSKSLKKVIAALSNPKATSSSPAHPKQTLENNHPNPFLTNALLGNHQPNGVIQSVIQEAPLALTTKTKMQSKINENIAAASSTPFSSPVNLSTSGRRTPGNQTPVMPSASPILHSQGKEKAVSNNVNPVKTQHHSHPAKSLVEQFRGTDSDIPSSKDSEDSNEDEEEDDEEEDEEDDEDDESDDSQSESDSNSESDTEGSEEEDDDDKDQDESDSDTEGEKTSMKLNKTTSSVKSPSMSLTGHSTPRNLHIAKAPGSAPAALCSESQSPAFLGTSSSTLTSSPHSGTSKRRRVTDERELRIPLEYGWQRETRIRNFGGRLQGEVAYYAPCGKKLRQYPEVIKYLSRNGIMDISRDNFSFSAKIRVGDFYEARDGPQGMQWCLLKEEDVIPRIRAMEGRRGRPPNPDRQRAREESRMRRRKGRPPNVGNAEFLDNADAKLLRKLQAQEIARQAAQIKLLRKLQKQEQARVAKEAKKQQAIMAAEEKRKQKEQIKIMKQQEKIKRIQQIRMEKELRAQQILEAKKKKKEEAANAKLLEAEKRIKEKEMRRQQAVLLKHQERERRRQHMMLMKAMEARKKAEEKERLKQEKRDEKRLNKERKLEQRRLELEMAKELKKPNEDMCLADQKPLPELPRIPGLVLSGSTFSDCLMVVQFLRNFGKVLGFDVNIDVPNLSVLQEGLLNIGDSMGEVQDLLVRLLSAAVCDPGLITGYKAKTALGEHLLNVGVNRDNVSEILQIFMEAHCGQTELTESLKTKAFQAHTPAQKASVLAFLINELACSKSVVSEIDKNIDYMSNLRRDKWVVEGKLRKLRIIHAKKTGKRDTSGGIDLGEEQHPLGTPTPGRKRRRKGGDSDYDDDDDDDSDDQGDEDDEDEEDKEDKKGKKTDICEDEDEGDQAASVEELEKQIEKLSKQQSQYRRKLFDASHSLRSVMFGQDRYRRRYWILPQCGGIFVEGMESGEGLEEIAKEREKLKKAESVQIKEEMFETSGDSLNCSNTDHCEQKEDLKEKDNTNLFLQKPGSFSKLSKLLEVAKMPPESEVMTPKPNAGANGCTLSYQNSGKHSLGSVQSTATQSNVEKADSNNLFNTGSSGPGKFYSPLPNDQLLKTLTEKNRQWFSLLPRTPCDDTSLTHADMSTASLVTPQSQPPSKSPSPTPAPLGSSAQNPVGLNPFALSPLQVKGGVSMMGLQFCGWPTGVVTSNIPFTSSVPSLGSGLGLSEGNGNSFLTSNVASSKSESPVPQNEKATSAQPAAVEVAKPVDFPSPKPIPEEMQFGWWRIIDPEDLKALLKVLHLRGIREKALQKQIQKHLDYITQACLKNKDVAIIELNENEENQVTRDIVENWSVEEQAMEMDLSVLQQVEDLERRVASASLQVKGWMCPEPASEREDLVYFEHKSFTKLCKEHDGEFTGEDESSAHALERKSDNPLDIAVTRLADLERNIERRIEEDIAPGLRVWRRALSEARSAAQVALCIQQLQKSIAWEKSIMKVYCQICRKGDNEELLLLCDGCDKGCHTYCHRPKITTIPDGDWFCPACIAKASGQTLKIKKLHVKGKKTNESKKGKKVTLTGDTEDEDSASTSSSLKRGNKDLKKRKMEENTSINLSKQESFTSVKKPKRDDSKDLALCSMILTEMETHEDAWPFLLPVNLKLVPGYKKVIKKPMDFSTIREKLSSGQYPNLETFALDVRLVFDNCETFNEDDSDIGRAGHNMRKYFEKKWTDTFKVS
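AlphaScreen luminescence quantifies BAZ2B engagement of H3K14Ac peptide; the protein and biotinylated peptide are both at 50 nM final, buffer PBS pH 7.4 with 0.01% Tween-20, all steps at room temperature.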
PI5P4K alpha inh: qHTS for Inhibitors of phosphatidylinositol 5-phosphate 4-kinase (PI5P4K). PI5P4Kalpha enzyme, ADP-Glo luminescence, 60 min; stronger effect = lower value. 330,000 tested, 1.2% active. Phosphatidylinositol 5-phosphate 4-kinase type-2 alpha (Homo sapiens), P48426. AID 652105, 2013. max response, %; active = max response of -50% or lower; inconclusive = between -30% and -50%; inactive = -30% or higher; also: value at the top dose of about 77 µM
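ADP-Glo luminescence end-point after a 60 min room-temperature kinase reaction. PI5P4Kalpha and substrate in HEPES pH 7.4 buffer with EGTA, 0.1% CHAPS and 5% DMSO; ATP at 5 microM final.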
L3MBTL1 inh: qHTS Assay for the Inhibitors of L3MBTL1; Lethal(3)malignant brain tumor-like protein 1 (Homo sapiens), Q9Y468; AlphaScreen L3MBTL1–H3K9me1 peptide binding; Potency, µM (doses to about 57.1 µM), usual class: inhibitors; 230,000 tested, 0.66% active; also: nearly all actives have a fitted effect of over 60% in size
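Displacement of a biotinylated histone H3(1-15) peptide monomethylated at Lys9 (75 nM) from L3MBTL1 (50 nM) was measured by AlphaScreen after a 30 min room-temperature compound incubation; cefsulodin titration served as intraplate control.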
HP1b binding inh: HTS for Inhibitors of HP1-beta Chromodomain Interactions with Methylated Histone Tails; AlphaScreen HP1-beta / biotin-H3K9me3 peptide binding; AID 540317, 2011; Potency, µM (titrated, usually from 114 µM), hits mostly inhibitors; Chromobox protein homolog 1 (Homo sapiens), P83916; 390,000 tested, 0.56% active; also: nearly all actives have a fitted effect of over 70% in size
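HP1-beta protein (50 nM final) preincubated 30 min at room temperature with biotinylated H3(1-18)K9me3 peptide (50 nM) in PBS pH 7.4, 0.01% Tween-20, then compound added for 30 min. AlphaScreen streptavidin donor/nickel chelate acceptor beads (10 ug/mL final), 30 min dark, luminescence read.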
JMJD2A Tudor: qHTS Assay for Inhibitors of JMJD2A-Tudor Domain. AlphaScreen JMJD2A-Tudor / H3K4me3 peptide binding. Potency, µM (titrated, usually from 114 µM), actives largely listed as inhibitors. 390,000 tested, 4.4% active; also: nearly all actives have a fitted effect of over 50% in size
KDM4E inh: qHTS Assay for Inhibitors of Human Jumonji Domain Containing 2E (JMJD2E); Lysine-specific demethylase 4E (Homo sapiens), B2RXH2; 230,000 tested, 1.6% active; JMJD2E catalytic domain, FDH-coupled NADH fluorescence (FDH is formaldehyde dehydrogenase); Potency, µM (series often up to 57.1 µM), hits mostly inhibitors; active = well fitted inhibition curve with a large enough effect, not every such curve was filed as active; inconclusive = small, poorly fitted or top-dose-only effect, or another doubt; inactive = no such curve, though single readings can be large or run the other way; also: nearly all actives have a fitted effect of over 50% in size
Hits are given with their value; 0 = inactive; ? = inconclusive; - = no result shown; ! = not active in a repeat; [ ] = dose if it differs, or a comment. The list is not random: actives were taken first. Their share in the collection is about 5.7%. Unless noted, calls follow the shape of the dose curve; as a rule, active = well fitted inhibition curve with a large enough effect; inconclusive = small, poorly fitted or top-dose-only effect; inactive = no such curve, though single readings can be large or run the other way.

SMILES	BAZ2B block	PI5P4K alpha inh	L3MBTL1 inh	HP1b binding inh	JMJD2A Tudor	KDM4E inh
Cc1ccc(Cc2nc3ccccc3nc2SCC(=O)NCc2ccccc2Cl)cc1	0	-	-	0	0	-
COc1ccc2c([N+](=O)[O-])c(N3CCOCC3)[nH]c2c1	-	0	-	-	-	-
CCOC(=O)c1c(NC(=O)C(=O)N/N=C/c2ccccc2OC)sc2c1CCCCC2	0	0	0	0	0	0
O=C(O)C1OC(Oc2c(-c3ccc(O)c(O)c3)oc3cc(O)cc(O)c3c2=O)C(O)C(O)C1O (configuration not stated)	35µM	?	?	?	32µM	4.5µM
CC(C)c1ccc(CN2CCSCC2)cc1	?	0	0	?	2.8µM	-
CC(=O)Oc1cc2c(c(C)c1OC(C)=O)CC=C1[C@]3(C)CC[C@]4(C)CC[C@@](C)(C(=O)O)CC4[C@]3(C)CC[C@]12C (some centres not stated)	-	-	-	-	-	0
Cc1ccc(CNC(=O)c2cnc3c(-c4ccccc4)c(C)nn3c2C)o1	0	-	-	0	0	-
CCC(CO)Oc1cc(NC(=O)c2ccc(F)cc2)c2ncn(C(C)C)c2c1 (configuration not stated)	0	0	0	0	50µM	-
CSc1ccc(CN2CCSCC2)cc1	79µM	0	0	?	13µM	-
Cc1cc(C)cc(NC(=O)COc2cccc3c(=O)n(C)ccc23)c1	0	-	-	0	0	-
Cc1ccc(CNc2ccc3c(c2)ncn3C(C)C)cc1	35.5µM	0	0	0	?	?
CC1=C(C)/C(=N\OC(=O)/C=C/c2ccccc2)C=CC1=O	0	?	0	?	18µM	0
COc1ccc2sc(C)[n+](C)c2c1	0	0	-	0	0	20µM
COc1ccc(Cl)cc1NC(=O)NN1CCN(C)CC1	50µM	0	-	0	0	-
Cc1cc(N)ccc1N=Nc1c(C)n(C)n(-c2ccccc2)c1=O	0	0	0	0	?	0
O=c1[nH]c2ccccc2c(O)c1SCCO	50µM	0	0	0	22µM	?
Cc1oc(-c2ccccc2)cc1C(=O)Nc1cccc(/C=C\C(=O)O)c1	0	0	-	0	0	0
Cn1/c(=N/N=C/c2ccc(N3CCOCC3)cc2)sc2ccccc21	?	0	0	0	0	?
COc1cc(NC(=O)CSc2nnc3c4ccccc4n(C)c3n2)cc(OC)c1OC	-	-	-	0	0	-
CCCCCCSc1cccc(-c2nc3ccc(Cl)cn3c2NCCCC)c1	-	0	-	0	0	-
COc1ccc(S(=O)(=O)NCC(c2ccc(C)cc2)N2CCN(C)CC2)cc1 (configuration not stated)	0	0	0	0	0	-
Cc1ccc(NC2=C/C(=N/S(=O)(=O)c3cccs3)c3ccccc3C2=O)cc1	?	0	?	?	0	0
O=C(NCC1CCCO1)C(c1ccc(F)cc1)N(CC1CCCO1)C(=O)c1ccc(-c2ccccc2)[nH]1 (configuration not stated)	40µM	0	0	0	0	0
O=C(CCN1C(=O)/C(=C/c2ccc(F)cc2)SC1=S)NCCc1cnc[nH]1	18µM	0	-	0	?	-
COC(=O)C1=C(C)N(CCc2ccccc2)C(=O)C1	0	0	0	0	0	0
SMILES	BAZ2B block	PI5P4K alpha inh	L3MBTL1 inh	HP1b binding inh	JMJD2A Tudor	KDM4E inh
COc1ccc(C)cc1NS(=O)(=O)c1cc(Br)cc2c1N(C(C)=O)C(C)C2 (configuration not stated)	0	-	-	0	0	-
CC(=O)Nc1cc(NC(C)=O)cc(-c2nc3ccccc3[nH]2)c1	50µM	0	0	?	0	?
CCOC(=O)c1c(C)[nH]c(CCC(=O)Nc2ccc(N(CC)CC)cc2C)c1C	0	-	-	0	?	-
COc1ccc2ccccc2c1C(=O)/C=C\c1ccoc1	28µM	-53	0	?	?	25µM
CN1CCC(NCCC(c2ccc(F)cc2)c2ccc(Cl)cc2)CC1 (configuration not stated)	50µM	0	-	0	0.71µM	-
Oc1ccc(C23CC4CC(CC(C4)C2)C3)cc1O	?	0	-	?	22µM	-
COc1ccc2cc(CNc3ccccc3)c(=O)n(CC(=O)Nc3ccc(C(C)=O)cc3)c2c1	0	-	-	0	0	-
O=C(OCc1nnc(-c2ccccc2)o1)c1ccc(CO)cc1	0	0	0	0	0	0
Cc1c(O)ccc(/C=N/Nc2nc(-c3cccnc3)nc3ccccc23)c1O	?	?	0	0	?	?
COc1ccccc1N1CCN(c2nc3ccc(C)cc3n3nnnc23)CC1	0	-	-	0	0	-
COc1ccc(NC(=O)C2=C(C)Nc3ncnn3C2c2ccccn2)cc1 (configuration not stated)	?	-	-	0	89µM	-
COC(=O)CCC(=O)OC1(C)C(=O)C=C2C=C(C3CC3)N(CCCCO)C=C2C1=O (configuration not stated)	0	0	-	0	0	20µM!
COc1ccccc1-c1noc(-c2ccc(N3CCC(C)CC3)c([N+](=O)[O-])c2)n1	0	-	-	0	0	-
CCC[n+]1c(C)sc2c(OC)ccc(OC)c21	0	0	-	0	15.8µM	?
CC1CN(CCOc2ccccc2C(C)C)CC(C)O1 (configuration not stated)	?	0	0	?	22µM	-
CC(=O)NNC(=O)c1ccncc1	0	-	0	0	0	0
CCOC(=O)c1c(C)[nH]c(C)c1C(=O)COC(=O)/C=C/c1ccccc1[N+](=O)[O-]	-	0	0	?	89µM	-
CCCCC(=O)NC(c1ccco1)c1cc(Cl)c2cccnc2c1O (configuration not stated)	0	0	0	0	0[11.4 µM]	0
COC(=O)CCCCCN1C(=O)/C(=C\c2ccncc2)SC1=S	25µM	0	0	?	45µM	0
CCCCNC1=CC(=O)C(NCCCC)=CC1=O	-	0	-	18µM	40µM	-
Cc1ccc(/C=c2/sc3nnc(-c4ccccc4Cl)n3c2=O)o1	40µM	0	?	0	22µM	0
CCc1nnc(NC(=O)c2ccc(S(=O)(=O)N3CCCC(C)C3)cc2)o1 (configuration not stated)	89µM	0	-	0	0	-
O=C(c1ccccc1Oc1ccc(C(F)(F)F)cc1[N+](=O)[O-])N1CCOCC1	0	0	0	0	0	0
O=C1C(Cl)=C(NCCN2CCOCC2)C(=O)c2ccccc21	0	0	-	?	0	-
COc1ccc(NC(=O)CN2CCN(CC(=O)Nc3ccccc3Cl)CC2)cc1Cl	0	0	0	0	0	0
Cc1ccc(N(Cc2ccccc2)C(=O)CN2C(=O)NC3(CCCC3)C2=O)cc1	0	0	-	0	0	-
Cc1ccc(S(=O)(=O)N2CCC(=O)c3ccccc32)cc1	-	0	-	-	-	-
Cc1c(C(=O)NCc2ccc(F)cc2)oc2ccc(S(=O)(=O)N3CCCCC3)cc12	0	-	-	0	0	-
